In PubChem BioAssay (NCI) one finds growth data, which are given here for 9 compounds.

Compounds without any hit were thinned out: in the full panel of roughly 83,000, 20% have a hit.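 Single-dose data. Exposure time 48 hours. Values below 10 considered active.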 Values without a mark were called inactive. Active and inactive are the calls of the source.

What all share (experiment): NCI-60 one-dose screen, 48 h (100 = growth as untreated, 0 = no growth, -100 = all killed)
One assay deals with SR leukemia. The following applies: 10 µM unless noted.
The subject of the next assay is RPMI-8226 leukemia. As to conditions: 10 µM unless noted.
Another assay concerns OVCAR-8 ovarian. As to conditions: 10 µM unless noted.
A further assay relates to OVCAR-5 ovarian. The following applies: 10 µM unless noted.
A further assay has as its system OVCAR-4 ovarian. As to conditions: 10 µM unless noted.
A further assay has as its system IGROV1 ovarian. The following applies: 10 µM unless noted.
The next assay deals with OVCAR-3 ovarian. As to conditions: 10 µM unless noted.
In another assay the test system is HS 578T breast. As to conditions: 10 µM.
A further assay deals with NCI/ADR-RES ovarian. The following applies: 10 µM unless noted.
A further assay deals with T-47D breast. The following applies: 10 µM unless noted.
The next assay has as its system BT-549 breast. As to conditions: 10 µM unless noted.
The next assay deals with MDA-MB-435 melanoma. As to conditions: 10 µM unless noted.
Another assay relates to SW-620 colon. The following applies: 10 µM unless noted.
A further assay has as its system MCF7 breast. The following applies: 10 µM unless noted.
A further assay concerns HCT-116 colon. The following applies: 10 µM unless noted.
A further assay deals with HCC-2998 colon. As to conditions: 10 µM.
For another assay, the system named is SK-OV-3 ovarian. As to conditions: 10 µM unless noted.
Another assay relates to KM12 colon. As to conditions: 10 µM unless noted.

For `COc1cc(NCCN(CC(C)C)CC(C)C)c2ncc(C)cc2c1`, the growth was 76.3% with SR leukemia; 62.6% with RPMI-8226 leukemia; 68.7% with OVCAR-8 ovarian; 111% in the assay on OVCAR-5 ovarian; 34.6% in the assay on OVCAR-4 ovarian; 76.5% in the assay on IGROV1 ovarian. For the same compound, the growth is 1.71% (active) with OVCAR-3 ovarian; 100% in the assay with HS 578T breast; 76.5% in the assay on NCI/ADR-RES ovarian; 20.3% in the assay on T-47D breast; 88.7% in the assay on BT-549 breast; -76.4% (active) in the assay with MDA-MB-435 melanoma. Also, the growth is 68.1% in the assay on SW-620 colon, 2.66% (active) in the assay with MCF7 breast, 31.8% in the assay with HCT-116 colon and 85.6% with HCC-2998 colon.
For `O=C(Nc1ccc(Nc2ncnc3sc4c(c23)CCOC4)cc1)Nc1ccc(Cl)c(C(F)(F)F)c1`, the growth with SR leukemia is 83%; with RPMI-8226 leukemia, 80.8%; in the assay on OVCAR-8 ovarian, 109%; in the assay with OVCAR-5 ovarian, 89.2%; with OVCAR-4 ovarian it was 131%; with SK-OV-3 ovarian, 95.3%. In addition, the growth was 87.2% in the assay with OVCAR-3 ovarian; 94.7% in the assay on NCI/ADR-RES ovarian; 81.8% in the assay on T-47D breast; 89.1% in the assay on BT-549 breast; 99.1% with MDA-MB-435 melanoma; 121% in the assay on SW-620 colon. Further, the growth in the assay on MCF7 breast is 90.5%; in the assay on HCT-116 colon it was 77.5%; in the assay with HCC-2998 colon, 106%; in the assay with KM12 colon, 86.4%.
For the compound `NC1=Nc2ccccc2N(O)N1`, the growth is 105% in the assay with SR leukemia; 107% in the assay on RPMI-8226 leukemia; 104% in the assay on OVCAR-8 ovarian; 92.4% in the assay on OVCAR-5 ovarian; 99.8% with OVCAR-4 ovarian; 105% with IGROV1 ovarian. Moreover, the growth was 111% in the assay with OVCAR-3 ovarian; 97.3% with HS 578T breast; 103% with NCI/ADR-RES ovarian; 87.1% in the assay with T-47D breast; 95% with BT-549 breast; 106% in the assay with MDA-MB-435 melanoma. Besides, the growth in the assay with SW-620 colon is 105%; in the assay with MCF7 breast it was 94.2%; in the assay on HCT-116 colon it was 93.3%; in the assay on HCC-2998 colon it was 91.3%.
For the compound `CC(C)(C)C(=O)OCOP(=O)(OCOC(=O)C(C)(C)C)C1CCCN(OC(=O)c2ccccc2)C1=O` (stereo not given), the growth is 7.15% (active) in the assay on SR leukemia; -30.8% (active) in the assay with RPMI-8226 leukemia; 7.36% (active) in the assay with OVCAR-8 ovarian; 65.5% in the assay with OVCAR-5 ovarian; 31.9% with OVCAR-4 ovarian; 5.28% (active) with IGROV1 ovarian. Further, the growth in the assay with OVCAR-3 ovarian was 7.34% (active); in the assay on HS 578T breast, 8% (active); in the assay with NCI/ADR-RES ovarian, 3.76% (active); in the assay on T-47D breast, 13.8%; in the assay with MDA-MB-435 melanoma, 45.2%; in the assay on SW-620 colon, 45.1%. Also, the growth in the assay on MCF7 breast was 0.983% (active); in the assay on HCT-116 colon, 13%; in the assay on HCC-2998 colon, 25.2%; with KM12 colon, 5.57% (active).
With `Clc1ccc(Nc2nccc(Nc3ccc4[nH]ncc4c3)n2)cc1`, the growth was 2.66% (active) with SR leukemia; 18.3% in the assay on RPMI-8226 leukemia; 22.1% in the assay with OVCAR-8 ovarian; 64.9% in the assay with OVCAR-5 ovarian; 49.3% in the assay on OVCAR-4 ovarian; 46.9% with IGROV1 ovarian. Further, the growth in the assay with OVCAR-3 ovarian is 52.1%; with HS 578T breast it was 61.5%; in the assay with NCI/ADR-RES ovarian it was 38.9%; in the assay on T-47D breast, 30.1%; in the assay on BT-549 breast it was 53%; in the assay with MDA-MB-435 melanoma, 55.8%. The growth with SW-620 colon is 33%; in the assay with MCF7 breast it was 25%; in the assay on HCT-116 colon, 39.4%; in the assay with HCC-2998 colon, 94.3%; with KM12 colon, 9.06% (active).
On to `COC(=O)CNC(=O)[C@@H](OC)[C@@H]1Cc2cc3cc(OC4CC(OC5CC(O)C(O)C(C)O5)C(O)C(C)O4)c(C)c(O)c3c(O)c2C(=O)[C@H]1OC1CC(OC2CC(OC3CC(C)(O)C(O)C(C)O3)C(O)C(C)O2)C(O)C(C)O1` (stereo not given in full), for which the growth in the assay with SR leukemia was 11.1%; with RPMI-8226 leukemia, 2.86% (active); in the assay on OVCAR-8 ovarian, 12.4%; in the assay on OVCAR-5 ovarian it was 16.4%; with OVCAR-4 ovarian, 2.95% (active); in the assay with IGROV1 ovarian, 32%. Besides, the growth with OVCAR-3 ovarian was 3.71% (active); with HS 578T breast, -6.65% (active); in the assay on NCI/ADR-RES ovarian, 88.2%; in the assay on T-47D breast it was 11.3%; in the assay with BT-549 breast, -44.3% (active); in the assay on MDA-MB-435 melanoma, -39.2% (active). For the same compound, the growth is 12.7% with SW-620 colon; 7.64% (active) in the assay on MCF7 breast; 3.52% (active) in the assay on HCT-116 colon; -42.3% (active) in the assay with HCC-2998 colon; 6.86% (active) in the assay with KM12 colon.
Turning to `CNC(=O)c1nn(C)c2c1C(C)(C)Cc1cnc(Nc3ccc(N4CCN(C)CC4)cc3)nc1-2`, the growth was -1.85% (active) with SR leukemia; 0.421% (active) with RPMI-8226 leukemia; 8.9% (active) in the assay with OVCAR-8 ovarian; 9.13% (active) in the assay on OVCAR-5 ovarian; 12.9% with OVCAR-4 ovarian; 2.47% (active) with IGROV1 ovarian. Moreover, the growth with OVCAR-3 ovarian was 20.7%; with NCI/ADR-RES ovarian, 9.88% (active); in the assay on T-47D breast, -5.71% (active); in the assay with BT-549 breast, 5.23% (active); in the assay with MDA-MB-435 melanoma, 21.1%; in the assay with SW-620 colon, 11.5%. Moreover, the growth in the assay on MCF7 breast is 10.4%; in the assay with HCT-116 colon, 0.153% (active); in the assay on HCC-2998 colon it was 10.4%.
On to `Cn1ccnc1C(=O)/C=C/c1ccc(CC(=O)Nc2ccc(Br)cc2)cc1`, for which the growth with SR leukemia is 3.22% (active); in the assay on RPMI-8226 leukemia, 8.13% (active); in the assay on OVCAR-8 ovarian, 3.98% (active); with OVCAR-5 ovarian, 21.8%; in the assay on OVCAR-4 ovarian, 43.2%; in the assay with SK-OV-3 ovarian it was 54.6%. In addition, the growth in the assay with OVCAR-3 ovarian is 11.1%; with NCI/ADR-RES ovarian it was 16.3%; in the assay with T-47D breast, 4.43% (active); in the assay with BT-549 breast, 12.1%; with MDA-MB-435 melanoma, 45.6%; in the assay with SW-620 colon, 4.81% (active). For the same compound, the growth with MCF7 breast was 12%; in the assay on HCT-116 colon it was 12%; in the assay on HCC-2998 colon, 15.3%; with KM12 colon, 4.87% (active).
Regarding `Cc1[nH]n(C(N)=S)c(=O)c1N=Nc1ccc(S(=O)(=O)Nc2ccncn2)cc1`, the growth with SR leukemia is 111%; in the assay with RPMI-8226 leukemia it was 47.2%; in the assay with OVCAR-8 ovarian, 106%; with OVCAR-5 ovarian it was 111%; with OVCAR-4 ovarian, 95.1%; with IGROV1 ovarian it was 67.3%. For the same compound, the growth in the assay with OVCAR-3 ovarian is 99%; in the assay with HS 578T breast, 86.2%; with NCI/ADR-RES ovarian, 104%; with T-47D breast, 109%; in the assay on BT-549 breast it was 143%; with MDA-MB-435 melanoma, 136%. The growth is 102% in the assay with SW-620 colon, 88.1% with MCF7 breast, 112% in the assay on HCT-116 colon and 99.5% with KM12 colon.
